Source: PubChem BioAssay
Results filed as inconclusive are left out. Active and inactive are the calls of the source.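 The calls were made as follows, unless noted: active = GFP signal, as percent of the solvent control, above the screen mean plus 3 SD, about 149; inconclusive = no reading because the compound's own fluorescence upset strain identification; inactive = the rest.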

How the values were obtained:
[1] = yeast TOR pathway RPL19A-GFP modulators, primary screen, cell-based, S. cerevisiae, multiplex flow cytometry (AID 1862; in the data active = percent of DMSO control GFP below about 86%;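 also: lower values mimic rapamycin by blocking the RPL19A rise seen in DMSO cells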); conditions: S. cerevisiae RPL19A-GFP strain, flow cytometry fluorescence, 3 h; at 10 µM; stronger effect = lower value
[2] = modulators of MEP2-GFP levels in yeast, primary screen, S. cerevisiae, multiplex flow cytometry (AID 1867;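 active = GFP response, as percent of the DMSO control, above the screen-wide mean plus 3 SD, about 139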;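 also: median GFP channel fluorescence of barcode-gated MEP2-GFP cells measured by flow cytometry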); conditions: S. cerevisiae MEP2-GFP strain, 3 h, at 10 µM, stronger effect = higher value, 100% means same as DMSO wells
[3] = modulators of CIT2-GFP expression in yeast, primary screen, S. cerevisiae, GFP fusion, multiplex flow cytometry (AID 1870;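 active = percent response above a set limit, the screen-wide mean plus 3 SD, cut at about 130% in these data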;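 also: barcoded CIT2-GFP strain pooled with four other GFP strains with rapamycin as positive control; median GFP fluorescence per well over plate mean of DMSO wells so 100% = DMSO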); conditions: 3 h, at 10 µM, stronger effect = higher value
[4] = modulators of LAP4-GFP expression in yeast, primary screen, S. cerevisiae, multiplex flow cytometry (AID 1873); conditions: 3 h, at 10 µM, stronger effect = higher value
[5] = modulators of AGP1-GFP expression in yeast TOR pathway, primary screen, cell-based, multiplex flow cytometry, S. cerevisiae (AID 1887;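 active = GFP signal above the screen-wide mean plus 3 SD, that is over about 124.5% of the solvent control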;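 also: AGP1-GFP fusion strain of S. cerevisiae within a five-strain barcoded multiplex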); conditions: 3 h, at 10 µM, stronger effect = higher value
[6] = inhibitors of CD8+ T cell-vesicle binding, pilot screen, LFA-1/ICAM-1 modulator project, MLPCN validation set, flow cytometry (AID 2523;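 active = response below a set limit, under 55% cells CD8-positive and vesicle-bound, and CD8 cells' 90th-percentile brightness under 279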;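 as to vesicle binding response: mean PE anti-B7-1 fluorescence of CD8+ cells relative to row control; 100% = QL9-loaded vesicles with DMSO vehicle in the same plate row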); conditions: 2C mouse CD8+ T cells, at 7 µM, stronger effect = lower value; double positive events: measured here: CD8+/vesicle+ event percentage
[7] = molecular target: Integrin beta-1 (Homo sapiens) + Integrin alpha-4 (Homo sapiens) (UniProt P13612+P05556); experiment: inhibition of HUTS-21 binding to VLA-4, pilot screen, VLA-4 allosteric modulator project, U937 cells, HUTS-21 mAb, flow cytometry, validation set (AID 2674;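 active = inhibition above 50%, about 3 SD of the validation set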;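 also: antibody binding induced by the VLA-4 ligand LDV present at three times its Kd; 0% = LDV ligand with antibody and no compound and 100% = antibody without LDV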); conditions: HUTS-21 LIBS mAb binding, at 6.7 µM, stronger effect = higher value, binding induced by LDV ligand
[8] = superoxide lowering in aged yeast cells, pilot screen, validation compound set (AID 2706;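 active = superoxide response below 65% of plate, a cut near 3 SD across the whole screen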;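 also: yeast exposed to compound for one week at 30 degrees C before staining; 100% = mean of all compound wells on the same plate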); conditions: S. cerevisiae aging, superoxide DHE fluorescence; at 10 µM; stronger effect = lower value
[9] = molecular target: Beta-adrenergic receptor kinase 1 (Homo sapiens) (UniProt P25098); experiment: GRK2 binders displacing RNA aptamer, biochemical, validation, human GRK2, bead flow cytometry (AID 488806;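 active = aptamer binding inhibition above 30%, about 3 SD of noise from non-fluorescent compounds; inactive = inhibition at or below 30%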); conditions: bead-bound GRK2, FAM-aptamer displacement, at 10 µM, stronger effect = higher value
[10] = molecular target: Beta-2 adrenergic receptor (Homo sapiens) (UniProt P07550); experiment: beta2AR agonists driving receptor internalization, pilot screen, cell-based, FAP fluorogen, flow cytometry, validation set (AID 504459;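 active = percent response above 42, roughly 3 SD of non-fluorescent test compounds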;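 also: agonist-driven loss of surface beta2AR via internalization measured by FAP dye flow cytometry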); conditions: Am2.2-beta2AR cells, FAP surface receptor flow cytometry; at 10 µM; stronger effect = higher value
[11] = molecular target: AP-2 complex subunit beta (Homo sapiens) (UniProt P63010); experiment: inhibitors of arrestin peptide binding to AP2, pilot screen, biochemical, validation set, GST-AP2 beads, flow cytometry (AID 504541;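 active = inhibition above 54%, about 3 SD of non-fluorescent compounds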;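 also: AP2 carries R879A mutation and is captured from E. coli lysate; bead-bound FITC arrestin peptide fluorescence measuring arrestin peptide binding to AP2; 0% = DMSO wells and 100% = excess unlabeled arrestin peptide control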); conditions: FITC arrestin peptide, at 10 µM, stronger effect = higher value, AP2 beta2 appendage fragment, R879A mutant
[12] = yeast V-ATPase proton transport modulators, S. cerevisiae, pHLuorin, HTS validation (AID 504600; in the data active = response above about 15%;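 also: plate controls were DMSO for no effect and reference compound for full effect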); conditions: S. cerevisiae pHLuorin cytosolic pH, at 10 µM, stronger effect = higher value
[13] = test system: anti-desmoglein-3 scFv antibody binding to human DSG3; experiment: inhibitors of anti-DSG3 scFv binding to DSG3, pilot screen, biochemical, validation compound set, bead-based, flow cytometry (AID 588368;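 active = binding below the plate cutoff, the plate median minus 3 SD, with a reading above zero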;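 also: signal is the median channel fluorescence of bead-bound GFP antibody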); conditions: Protein G beads, DSG3-Fc, scFv-GFP binding, at 10 µM, stronger effect = lower value
[14] = inhibitors of fungal efflux pumps CDR1, CDR2, MDR1, pilot screen, validation compound set, multiplex, phenotypic (AID 588506;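 active = efflux inhibition above 0.42, the validation set average plus 4 SD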;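 also: Nile Red retained in cells so higher fluorescence means more efflux inhibition; 0 = negative control wells and 1 = enniatin B 25 µM full block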); conditions: S. cerevisiae pump-expressing triplex, Nile Red efflux flow cytometry; at 10 µM; stronger effect = higher value; the pumps come from Candida albicans
[15] = molecular target: ATP-binding cassette sub-family B member 6 (Homo sapiens) (UniProt Q9NP58); experiment: ABCB6 transporter inhibitors, pilot screen, K562-ABCB6 cells, flow cytometry, validation set (AID 588550;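 active = inhibition above the screen-wide mean plus 3 SD, about 51%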;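 also: 0% = DMSO wells and 100% = benzethonium chloride 70 µM positive control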); conditions: K562-ABCB6 porphyrin accumulation, 1 h, at 10 µM, stronger effect = higher value
[16] = promoters of myeloid differentiation in arrested cells, primary screen, cell-based, GFP/MAC1 double positive, flow cytometry, validation set (AID 588685;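 active = differentiation response of at least 50%, scaled between solvent and reference control, from cells with both markers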;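 also: compound exposure lasts four days before antibody staining and flow analysis; 0% = DMSO wells and 100% = 5 µM fulvestrant positive control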); conditions: ER-HoxA9 marrow cells, stronger effect = higher value, normalized: vehicle 0, fulvestrant 100

Integrin beta-1 (Homo sapiens) + Integrin alpha-4 (Homo sapiens), sequence (P05556 whole entry, looked up): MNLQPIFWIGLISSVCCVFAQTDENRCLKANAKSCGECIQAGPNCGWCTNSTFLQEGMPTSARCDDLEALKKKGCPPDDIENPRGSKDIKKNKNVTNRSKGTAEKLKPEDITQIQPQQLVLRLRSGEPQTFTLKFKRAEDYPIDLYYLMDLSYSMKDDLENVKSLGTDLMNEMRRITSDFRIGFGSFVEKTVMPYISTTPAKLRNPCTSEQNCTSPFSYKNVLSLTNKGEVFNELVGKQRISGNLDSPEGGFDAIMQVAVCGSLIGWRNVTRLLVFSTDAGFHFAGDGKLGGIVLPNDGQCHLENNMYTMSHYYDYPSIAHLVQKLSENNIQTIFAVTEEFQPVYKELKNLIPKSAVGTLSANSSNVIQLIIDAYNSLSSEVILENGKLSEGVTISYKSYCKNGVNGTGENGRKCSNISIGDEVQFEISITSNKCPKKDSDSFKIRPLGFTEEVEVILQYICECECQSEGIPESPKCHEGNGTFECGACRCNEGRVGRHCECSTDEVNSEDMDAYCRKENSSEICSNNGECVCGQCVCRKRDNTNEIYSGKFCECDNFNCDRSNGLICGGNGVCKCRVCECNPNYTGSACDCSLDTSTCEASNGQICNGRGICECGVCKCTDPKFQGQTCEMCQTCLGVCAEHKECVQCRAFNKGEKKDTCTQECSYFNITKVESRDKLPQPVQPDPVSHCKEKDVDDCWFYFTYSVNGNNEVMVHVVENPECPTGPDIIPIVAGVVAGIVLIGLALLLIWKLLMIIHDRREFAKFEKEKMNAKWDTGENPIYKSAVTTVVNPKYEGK
Integrin beta-1 (Homo sapiens) + Integrin alpha-4 (Homo sapiens), sequence (P13612 whole entry, looked up): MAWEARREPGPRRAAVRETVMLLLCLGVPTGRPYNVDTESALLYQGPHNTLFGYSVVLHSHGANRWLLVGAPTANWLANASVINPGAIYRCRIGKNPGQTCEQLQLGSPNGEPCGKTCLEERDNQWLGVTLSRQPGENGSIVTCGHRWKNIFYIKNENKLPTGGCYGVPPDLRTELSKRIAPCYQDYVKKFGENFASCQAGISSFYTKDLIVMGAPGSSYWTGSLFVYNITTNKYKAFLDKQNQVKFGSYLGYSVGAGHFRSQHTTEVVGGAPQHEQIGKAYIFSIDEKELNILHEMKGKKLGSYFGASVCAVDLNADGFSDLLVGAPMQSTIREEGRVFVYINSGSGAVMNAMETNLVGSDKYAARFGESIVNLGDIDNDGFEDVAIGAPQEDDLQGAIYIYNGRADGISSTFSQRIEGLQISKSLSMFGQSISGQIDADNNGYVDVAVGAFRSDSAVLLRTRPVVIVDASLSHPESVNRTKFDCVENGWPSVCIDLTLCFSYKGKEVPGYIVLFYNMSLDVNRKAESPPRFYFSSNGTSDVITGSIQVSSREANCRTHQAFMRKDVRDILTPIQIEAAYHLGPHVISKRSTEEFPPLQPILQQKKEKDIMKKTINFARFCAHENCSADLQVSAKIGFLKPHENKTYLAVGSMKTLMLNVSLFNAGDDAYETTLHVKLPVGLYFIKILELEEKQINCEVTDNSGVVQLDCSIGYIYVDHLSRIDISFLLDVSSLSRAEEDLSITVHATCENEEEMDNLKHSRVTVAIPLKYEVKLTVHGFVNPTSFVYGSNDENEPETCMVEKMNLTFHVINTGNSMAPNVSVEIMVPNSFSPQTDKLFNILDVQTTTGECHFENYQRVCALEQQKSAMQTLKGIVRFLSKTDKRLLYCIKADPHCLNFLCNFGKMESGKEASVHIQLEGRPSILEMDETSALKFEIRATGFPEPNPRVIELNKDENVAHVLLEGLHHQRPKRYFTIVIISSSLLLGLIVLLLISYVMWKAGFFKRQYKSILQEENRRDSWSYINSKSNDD
ATP-binding cassette sub-family B member 6 (Homo sapiens), sequence (Q9NP58 whole entry, looked up): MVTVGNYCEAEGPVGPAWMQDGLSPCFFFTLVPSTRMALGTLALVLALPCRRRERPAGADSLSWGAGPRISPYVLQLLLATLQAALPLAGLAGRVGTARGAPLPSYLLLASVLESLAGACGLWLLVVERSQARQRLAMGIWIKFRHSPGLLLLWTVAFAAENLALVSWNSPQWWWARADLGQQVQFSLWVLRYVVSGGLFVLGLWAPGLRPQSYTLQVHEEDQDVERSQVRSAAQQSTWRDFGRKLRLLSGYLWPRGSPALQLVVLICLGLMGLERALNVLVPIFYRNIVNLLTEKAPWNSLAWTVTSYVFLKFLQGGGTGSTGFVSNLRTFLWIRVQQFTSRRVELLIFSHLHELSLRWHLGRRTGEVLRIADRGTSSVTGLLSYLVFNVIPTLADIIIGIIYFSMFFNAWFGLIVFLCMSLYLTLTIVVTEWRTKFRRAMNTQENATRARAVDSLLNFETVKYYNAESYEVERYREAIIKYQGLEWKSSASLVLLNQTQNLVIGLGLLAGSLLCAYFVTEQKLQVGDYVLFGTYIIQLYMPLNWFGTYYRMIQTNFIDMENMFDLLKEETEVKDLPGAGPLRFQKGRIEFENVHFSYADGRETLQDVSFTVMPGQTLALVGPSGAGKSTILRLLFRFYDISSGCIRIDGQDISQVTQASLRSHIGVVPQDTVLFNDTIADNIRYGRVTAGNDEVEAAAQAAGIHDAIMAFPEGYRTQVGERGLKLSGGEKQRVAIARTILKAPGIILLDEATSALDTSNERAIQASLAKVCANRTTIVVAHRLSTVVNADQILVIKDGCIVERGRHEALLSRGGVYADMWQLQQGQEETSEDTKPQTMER
Beta-adrenergic receptor kinase 1 (Homo sapiens), sequence (P25098 whole entry, looked up): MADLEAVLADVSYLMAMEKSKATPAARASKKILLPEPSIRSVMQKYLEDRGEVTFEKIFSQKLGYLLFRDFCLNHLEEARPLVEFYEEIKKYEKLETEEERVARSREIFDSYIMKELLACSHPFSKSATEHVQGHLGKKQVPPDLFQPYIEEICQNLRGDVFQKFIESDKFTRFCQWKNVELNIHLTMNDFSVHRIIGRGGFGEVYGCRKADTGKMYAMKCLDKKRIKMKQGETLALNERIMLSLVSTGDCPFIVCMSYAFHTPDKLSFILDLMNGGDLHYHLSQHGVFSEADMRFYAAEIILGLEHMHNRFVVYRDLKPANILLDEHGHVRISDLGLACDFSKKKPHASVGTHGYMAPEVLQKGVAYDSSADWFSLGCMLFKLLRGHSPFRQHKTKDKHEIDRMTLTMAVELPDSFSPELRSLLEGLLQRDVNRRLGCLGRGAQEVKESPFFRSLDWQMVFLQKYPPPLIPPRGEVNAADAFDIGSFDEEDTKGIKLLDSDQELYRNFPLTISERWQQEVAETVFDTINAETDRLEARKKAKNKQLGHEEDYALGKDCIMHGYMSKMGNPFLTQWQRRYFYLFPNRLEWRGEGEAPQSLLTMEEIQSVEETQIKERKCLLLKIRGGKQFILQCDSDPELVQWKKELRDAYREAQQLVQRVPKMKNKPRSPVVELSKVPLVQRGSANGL
AP-2 complex subunit beta (Homo sapiens), sequence (P63010 whole entry, looked up, the tested form may be a part, one chain of several): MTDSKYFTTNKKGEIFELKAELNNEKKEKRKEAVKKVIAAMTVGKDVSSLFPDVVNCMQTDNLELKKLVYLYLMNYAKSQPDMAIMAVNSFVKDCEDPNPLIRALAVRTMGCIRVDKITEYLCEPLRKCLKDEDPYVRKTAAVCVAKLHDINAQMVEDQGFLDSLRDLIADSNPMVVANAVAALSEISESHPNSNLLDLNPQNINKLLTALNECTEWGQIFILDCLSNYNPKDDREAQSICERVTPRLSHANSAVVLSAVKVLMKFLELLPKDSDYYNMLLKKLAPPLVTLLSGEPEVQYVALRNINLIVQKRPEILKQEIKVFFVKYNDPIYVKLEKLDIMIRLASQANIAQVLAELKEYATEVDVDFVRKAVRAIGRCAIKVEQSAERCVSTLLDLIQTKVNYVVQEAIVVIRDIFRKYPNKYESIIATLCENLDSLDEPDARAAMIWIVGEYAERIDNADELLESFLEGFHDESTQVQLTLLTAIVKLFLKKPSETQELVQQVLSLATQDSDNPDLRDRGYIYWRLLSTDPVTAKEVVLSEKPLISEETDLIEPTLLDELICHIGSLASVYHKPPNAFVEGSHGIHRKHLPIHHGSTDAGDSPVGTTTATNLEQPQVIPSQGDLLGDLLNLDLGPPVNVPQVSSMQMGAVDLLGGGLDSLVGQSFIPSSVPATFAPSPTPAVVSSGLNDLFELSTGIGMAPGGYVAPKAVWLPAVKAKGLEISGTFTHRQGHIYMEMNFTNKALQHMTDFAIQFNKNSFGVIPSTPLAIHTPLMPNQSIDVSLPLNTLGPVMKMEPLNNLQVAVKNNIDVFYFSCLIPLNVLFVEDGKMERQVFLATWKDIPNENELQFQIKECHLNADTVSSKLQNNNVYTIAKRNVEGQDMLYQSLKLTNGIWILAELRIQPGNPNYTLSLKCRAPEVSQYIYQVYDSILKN
Beta-2 adrenergic receptor (Homo sapiens), sequence (P07550 whole entry, looked up): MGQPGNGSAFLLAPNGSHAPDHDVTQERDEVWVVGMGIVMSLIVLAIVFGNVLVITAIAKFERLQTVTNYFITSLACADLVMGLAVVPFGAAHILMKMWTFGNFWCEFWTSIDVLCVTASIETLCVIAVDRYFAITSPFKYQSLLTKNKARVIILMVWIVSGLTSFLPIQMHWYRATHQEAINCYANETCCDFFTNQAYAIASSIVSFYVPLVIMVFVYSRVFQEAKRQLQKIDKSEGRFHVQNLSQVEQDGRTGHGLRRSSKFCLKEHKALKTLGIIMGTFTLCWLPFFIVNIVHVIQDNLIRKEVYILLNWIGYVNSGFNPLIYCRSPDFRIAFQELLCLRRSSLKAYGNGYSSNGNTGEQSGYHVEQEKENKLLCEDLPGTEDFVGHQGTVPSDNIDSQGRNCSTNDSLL

| SMILES | percent of DMSO control GFP [1] | GFP response vs DMSO [2] | percent response of DMSO control [3] | GFP response vs DMSO [4] | GFP response, % of DMSO [5] | double positive events [6] | vesicle binding response [6] | inhibition [7] | superoxide response (% of plate) [8] | aptamer binding inhibition [9] | response [10] | inhibition [11] | response [12] | binding (% of control) [13] | efflux inhibition (fraction of control) [14] | inhibition [15] | differentiation response [16] |
| --- | --- | --- | --- | --- | --- | --- | --- | --- | --- | --- | --- | --- | --- | --- | --- | --- | --- |
| O=C(Cc1ccccc1[N+](=O)[O-])NCc1ccncc1 | 101% (inactive) | 101% (inactive) | 101% (inactive) | 97.4% (inactive) | 97.4% (inactive) | 63.2% | 243% (inactive) | 6.4% (inactive) | 97.3% (inactive) | 7% (inactive) | -1.07% (inactive) | -3.75% (inactive) | -1.46% (inactive) | 98.2% (inactive) | -0.03 (inactive) | 2% (inactive) | -15.2% (inactive) |
| COc1cccc(CN2C(=O)N(C(C)C)C(N(O)C(=O)NC(C)C)C2(C)C)c1OC (stereo not drawn) | 98.2% (inactive) | 103% (inactive) | 115% (inactive) | 97.3% (inactive) | 101% (inactive) | 67.3% | 216% (inactive) | -11.9% (inactive) | 84.9% (inactive) | -1% (inactive) | -7.26% (inactive) | -6.77% (inactive) | -0.84% (inactive) | 97.4% (inactive) | -0.04 (inactive) | 26% (inactive) | 7.09% (inactive) |
| COCCCNc1nc2c([nH]1)c(=O)[nH]c(=O)n2C | 104% (inactive) | 99.6% (inactive) | 105% (inactive) | 112% (inactive) | 114% (inactive) | 63.1% | 156% (inactive) | 9.95% (inactive) | 94.3% (inactive) | 4% (inactive) | -17.8% (inactive) | 13.3% (inactive) | 6.45% (inactive) | 98.5% (inactive) | -0.17 (inactive) | 6% (inactive) | -5.97% (inactive) |
| COc1ccccc1/C=C/C(=O)OCCN1CCOCC1 | 99.8% (inactive) | 119% (inactive) | 114% (inactive) | 79.8% (inactive) | 103% (inactive) | 56.7% | 229% (inactive) | -8.09% (inactive) | 126% (inactive) | -4% (inactive) | -13.3% (inactive) | 0.96% (inactive) | -0.97% (inactive) | 106% (inactive) | 0.27 (inactive) | -9% (inactive) | -4.91% (inactive) |
| Cc1ccc(S(=O)(=O)Oc2ccccc2/C=N/N=C(N)N)cc1 | 102% (inactive) | 103% (inactive) | 104% (inactive) | 93.7% (inactive) | 103% (inactive) | 68.2% | 172% (inactive) | 12.6% (inactive) | 97.8% (inactive) | 1% (inactive) | 7.63% (inactive) | 6.93% (inactive) | -0.49% (inactive) | 103% (inactive) | 0.01 (inactive) | 7% (inactive) | -2.64% (inactive) |
| CC12CCC(C(=O)NCc3ccccn3)(OC1=O)C2(C)C (stereo not drawn) | 102% (inactive) | 103% (inactive) | 103% (inactive) | 98% (inactive) | 103% (inactive) | 61.8% | 167% (inactive) | 1.59% (inactive) | 92.4% (inactive) | 0% (inactive) | -3.72% (inactive) | 6.09% (inactive) | -2.31% (inactive) | 104% (inactive) | -0.24 (inactive) | 33% (inactive) | 5.67% (inactive) |
| CCCCCC(=O)O[C@]1(C(C)=O)CC[C@H]2[C@@H]3CCC4=CC(=O)CC[C@]4(C)[C@H]3CC[C@@]21C | 98.9% (inactive) | 95.6% (inactive) | 94.5% (inactive) | 108% (inactive) | 98.1% (inactive) | 60% | 153% (inactive) | -17.2% (inactive) | 105% (inactive) | 0% (inactive) | 6.12% (inactive) | 18.3% (inactive) | -0.4% (inactive) | 105% (inactive) | -0.155 (inactive) | 2% (inactive) | -0.18% (inactive) |
| O=C(O)CCCCCN1C(=O)C(=O)/C(=C(/O)c2ccccc2)C1c1ccccc1 (stereo not drawn) | 99.5% (inactive) | 97.4% (inactive) | 98.6% (inactive) | 119% (inactive) | 102% (inactive) | 63.1% | 212% (inactive) | -5.89% (inactive) | 103% (inactive) | 7% (inactive) | -2.6% (inactive) | -10.9% (inactive) | -1.69% (inactive) | 98% (inactive) | -0.06 (inactive) | 7% (inactive) | 7.2% (inactive) |
| CC(=O)N1CCN(c2ccc(OC[C@H]3CO[C@](Cn4ccnc4)(c4ccc(Cl)cc4Cl)O3)cc2)CC1 | 105% (inactive) | 108% (inactive) | 111% (inactive) | 109% (inactive) | 111% (inactive) | 63.3% | 188% (inactive) | 4.27% (inactive) | 100% (inactive) | -2% (inactive) | 0.01% (inactive) | 6.3% (inactive) | -2.33% (inactive) | 98.1% (inactive) | 0.59 (active) | -9% (inactive) | -10.4% (inactive) |
